Test systems include RPMI-8226 leukemia; OVCAR-8 ovarian; OVCAR-5 ovarian; OVCAR-4 ovarian; SK-OV-3 ovarian; IGROV1 ovarian; OVCAR-3 ovarian; HS 578T breast; NCI/ADR-RES ovarian; BT-549 breast; MDA-MB-435 melanoma; SW-620 colon; MCF7 breast; HCT-116 colon; HCC-2998 colon; KM12 colon; T-47D breast.
Holding throughout (assay): NCI-60 one-dose screen, 48 h (100 = growth as untreated, 0 = no growth, -100 = all killed)
What all share (details): 10 µM unless noted

Molecules are shown by their SMILES. Compounds without any hit were thinned out: in the full panel of roughly 83,000, 20% have a hit.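 Compound tested at a single concentration for 48 hours in 96-well plates; a percent growth value below 10 was scored as active.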 A number with no mark means an inactive call. Activity calls are given as the source filed them.

Take `O=C(Cn1ccnc1)NC(c1ccccc1)c1ccccc1`: the growth with RPMI-8226 leukemia was 108%; in the assay on OVCAR-8 ovarian it was 102%; in the assay on OVCAR-5 ovarian it was 83.5%; in the assay with OVCAR-4 ovarian it was 105%; in the assay with SK-OV-3 ovarian, 114%; with IGROV1 ovarian, 106%. In addition, the growth was 116% with OVCAR-3 ovarian; 102% in the assay on HS 578T breast; 102% in the assay with NCI/ADR-RES ovarian; 105% in the assay on BT-549 breast; 99.4% with MDA-MB-435 melanoma; 106% in the assay with SW-620 colon. For the same molecule, the growth with MCF7 breast is 100%; in the assay on HCT-116 colon, 106%; in the assay with HCC-2998 colon, 97.6%; in the assay with KM12 colon it was 103%.

Consider `NCCCc1nnc(CCC(=O)c2nc3ccccc3[nH]2)o1`, for which the growth is 101% in the assay with RPMI-8226 leukemia; 110% with OVCAR-8 ovarian; 104% in the assay on OVCAR-5 ovarian; 104% in the assay with OVCAR-4 ovarian; 106% in the assay with SK-OV-3 ovarian; 104% in the assay on IGROV1 ovarian. The growth in the assay with OVCAR-3 ovarian is 119%; in the assay with HS 578T breast, 112%; in the assay with NCI/ADR-RES ovarian, 97.9%; in the assay with BT-549 breast it was 103%; in the assay with MDA-MB-435 melanoma it was 105%; in the assay with SW-620 colon, 108%. Also, the growth was 91.4% in the assay on MCF7 breast, 100% with HCT-116 colon, 98.1% with HCC-2998 colon and 115% in the assay on KM12 colon.

For the molecule `Cn1cc(-c2csc(-c3c[nH]c4ncccc34)n2)c2cc(Br)cnc21`, the growth is 61.8% in the assay with RPMI-8226 leukemia; 22.4% in the assay on OVCAR-8 ovarian; 82.3% with OVCAR-5 ovarian; -34.6% (active) with OVCAR-4 ovarian; 0.893% (active) with SK-OV-3 ovarian; 27.3% in the assay on IGROV1 ovarian. In addition, the growth in the assay on OVCAR-3 ovarian is 20.6%; with NCI/ADR-RES ovarian, 29.2%; in the assay on T-47D breast, 20.7%; in the assay with BT-549 breast, 45.5%; in the assay on MDA-MB-435 melanoma it was 33.8%; in the assay on SW-620 colon it was 39.2%. Also, the growth in the assay with MCF7 breast was 35%; in the assay on HCT-116 colon it was 5.99% (active); in the assay on HCC-2998 colon, 64.2%; in the assay with KM12 colon, 63.1%.

For the molecule `CCCCCCOc1ccc(/C=N/NC(N)=S)cc1`, the growth was 7.2% (active) in the assay with RPMI-8226 leukemia; 70.6% in the assay on OVCAR-8 ovarian; 84.5% with OVCAR-5 ovarian; 26.5% with OVCAR-4 ovarian; 90.6% with SK-OV-3 ovarian; 13.9% in the assay with IGROV1 ovarian. The growth in the assay with OVCAR-3 ovarian is 28.5%; in the assay with HS 578T breast it was 61.8%; with NCI/ADR-RES ovarian, 58.5%; in the assay on BT-549 breast it was -5% (active); in the assay with SW-620 colon, 23.3%; in the assay with MCF7 breast, 56.6%. The growth was 33.6% in the assay with HCT-116 colon, 72.1% in the assay on HCC-2998 colon and 48.9% with KM12 colon.

Take `COc1ccc2c(c1)C(=O)c1c-2c(OCCCN(C)C)nc2cc(Br)ccc12`: the growth is 73.4% in the assay on RPMI-8226 leukemia; 3.85% (active) in the assay on OVCAR-8 ovarian; -46% (active) in the assay on OVCAR-5 ovarian; 88.6% in the assay with OVCAR-4 ovarian; 81.3% with SK-OV-3 ovarian; 71.3% in the assay with IGROV1 ovarian. Besides, the growth is 89.1% in the assay on OVCAR-3 ovarian; 81.4% in the assay on HS 578T breast; 65.6% in the assay on NCI/ADR-RES ovarian; 89.7% in the assay with BT-549 breast; 90.2% with MDA-MB-435 melanoma; 35.7% in the assay on SW-620 colon. Also, the growth in the assay with MCF7 breast is 18.5%; in the assay with HCT-116 colon, 56.8%; with HCC-2998 colon, 69.6%; in the assay on KM12 colon, 69.7%.

Take `COc1ccc(OC)c2c1[nH]c(=O)c1c3ccccc3cn21`: the growth in the assay on RPMI-8226 leukemia is -21.8% (active); in the assay on OVCAR-8 ovarian, -80.7% (active); with OVCAR-5 ovarian, -45.1% (active); with OVCAR-4 ovarian, -29% (active); with SK-OV-3 ovarian, -86% (active); in the assay with IGROV1 ovarian it was -60.7% (active). Also, the growth is -6.09% (active) in the assay with NCI/ADR-RES ovarian; -48.3% (active) in the assay with T-47D breast; -11.6% (active) with BT-549 breast; -97.9% (active) in the assay with MDA-MB-435 melanoma; -59.8% (active) in the assay on SW-620 colon; -78.5% (active) in the assay with MCF7 breast. Besides, the figures for the growth with HCT-116 colon, in the assay with HCC-2998 colon and with KM12 colon were -71.5% (active), -77.4% (active) and -52.6% (active), respectively.

As to `N=c1ccn2c(n1)O[C@@H]1[C@@H](O)[C@H](CO)O[C@@H]12`, the growth is 94.4% in the assay with RPMI-8226 leukemia; 25.7% with OVCAR-8 ovarian; 81% with OVCAR-5 ovarian; 76.7% in the assay on OVCAR-4 ovarian; 61.7% in the assay with SK-OV-3 ovarian; 71.4% in the assay with IGROV1 ovarian. Besides, the growth is 87.5% in the assay on OVCAR-3 ovarian; 99% with HS 578T breast; 41.6% with NCI/ADR-RES ovarian; 83.5% in the assay with BT-549 breast; 57.1% in the assay on MDA-MB-435 melanoma; 66.5% with SW-620 colon. The growth in the assay with HCT-116 colon was 37.4%; with HCC-2998 colon, 50.2%; in the assay on KM12 colon, 77.4%.

`CCOc1cccc(C2CC(=O)Nc3cc4c(cc32)OCO4)c1` (stereo unspecified): the growth in the assay with RPMI-8226 leukemia was 71.1%; with OVCAR-8 ovarian, 89%; in the assay with OVCAR-5 ovarian it was 109%; in the assay on OVCAR-4 ovarian, 89.9%; in the assay with SK-OV-3 ovarian, 86.6%; in the assay with IGROV1 ovarian, 83.4%. The growth was 82.4% in the assay on OVCAR-3 ovarian; 91.6% in the assay with HS 578T breast; 82.3% with NCI/ADR-RES ovarian; 82.4% in the assay on BT-549 breast; 29.2% with MDA-MB-435 melanoma; 84.2% with SW-620 colon. Moreover, the growth was 82.8% with MCF7 breast, 80.7% in the assay with HCT-116 colon, 86.4% with HCC-2998 colon and 72.3% in the assay on KM12 colon.

Consider `Cc1cc2cn3c4cccnc4[nH]c(=O)c3c2cc1C`, for which the growth in the assay on RPMI-8226 leukemia is -5.48% (active); with OVCAR-8 ovarian, -46.1% (active); in the assay with OVCAR-5 ovarian, 92.9%; in the assay on OVCAR-4 ovarian, 47.9%; in the assay on SK-OV-3 ovarian it was 81%; in the assay on IGROV1 ovarian, 65%. In addition, the growth in the assay on OVCAR-3 ovarian is 29.5%; in the assay with NCI/ADR-RES ovarian it was 9.65% (active); with T-47D breast, -21.3% (active); in the assay on BT-549 breast, 73.2%; in the assay with MDA-MB-435 melanoma, -20.7% (active); with SW-620 colon, -29.5% (active). Further, the growth was -36.9% (active) in the assay with MCF7 breast, -85.3% (active) in the assay with HCT-116 colon, 60% with HCC-2998 colon and 13.1% with KM12 colon.

For the origin of these results see PubChem BioAssay (NCI).
